MITF primary: human MITF inhibition, primary screen; AlphaScreen MITF homodimerization, bead proximity signal; actives 0.91% (n = 650,000); O75030; AID 1259374; inhibition, % at 2.6 µM; in the data active means inhibition above about 50%;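 further: 0% = vehicle wells with protein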
GPR151 ag: human GPR151 activation; PathHunter beta-arrestin GPR151 cells, luminescence; activation, % at 11.2 µM; actives 1% (n = 650,000); in the data active means activation above about 4.9%;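 further: 0% = median of compound wells and 100% = cells with positive control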
TEAD-YAP inh: TEAD-YAP interaction inhibition. HEK-TIYL cells, TEAD-Gal4/YAP UAS-luciferase luminescence. inhibition, % at 9.12 µM. actives 1.4% (n = 640,000); in the data active means inhibition above about 32%;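 further: 0% = median of test compound wells and 100% = reference inhibitor wells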
FBW7 act: human FBW7 E3 ligase activation, primary screen | Q969H0 | AlphaScreen FBW7–phospho-cyclin E peptide binding, activator screen | normalized activity (activation), % at 26.1 µM | actives 0.13% (n = 650,000) | AID 1259310; in the data active means normalized activity above about 1.9%;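 further: purified mutant Fbw7 with reduced substrate affinity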
Target sequence (Q969H0 whole entry, looked up): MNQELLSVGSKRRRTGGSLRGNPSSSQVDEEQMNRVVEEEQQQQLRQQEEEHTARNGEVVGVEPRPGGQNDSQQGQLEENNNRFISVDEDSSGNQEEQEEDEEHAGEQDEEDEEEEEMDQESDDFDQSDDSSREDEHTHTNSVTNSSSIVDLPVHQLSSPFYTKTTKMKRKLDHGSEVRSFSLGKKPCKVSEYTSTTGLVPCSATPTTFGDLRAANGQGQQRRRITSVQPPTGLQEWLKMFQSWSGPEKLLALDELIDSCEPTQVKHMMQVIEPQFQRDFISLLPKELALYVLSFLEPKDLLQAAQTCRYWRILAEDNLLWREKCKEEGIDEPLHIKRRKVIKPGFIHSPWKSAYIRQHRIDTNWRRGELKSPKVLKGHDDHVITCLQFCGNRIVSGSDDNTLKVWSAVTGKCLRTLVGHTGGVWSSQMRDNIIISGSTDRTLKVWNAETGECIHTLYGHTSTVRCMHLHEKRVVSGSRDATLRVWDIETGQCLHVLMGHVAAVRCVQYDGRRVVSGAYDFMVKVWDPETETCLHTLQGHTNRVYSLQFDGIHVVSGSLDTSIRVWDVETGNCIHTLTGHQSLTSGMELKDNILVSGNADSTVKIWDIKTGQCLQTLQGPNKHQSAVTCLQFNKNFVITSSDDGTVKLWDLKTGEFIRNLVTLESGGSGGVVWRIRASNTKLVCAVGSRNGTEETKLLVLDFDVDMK
Numbers without * were called inactive. An excerpt weighted towards active compounds, which were near 3.5% of everything screened.

For CC(C)CN1C(=O)c2ccccc2C(C(=O)Nc2ccccn2)C1c1cccs1 (centres undefined) the results were MITF primary -5, GPR151 ag -1, TEAD-YAP inh 9 and FBW7 act 0.
`COc1cc(C(=O)Nc2cccnc2)ccc1OCc1c(Cl)cccc1Cl` gave MITF primary 7, GPR151 ag 2, TEAD-YAP inh 39* and FBW7 act 0.
Screening COC(=O)C1=C(C)Nc2ncnn2C1c1ccc(OC)c(Br)c1 (centres undefined) returned MITF primary 2, GPR151 ag 1, TEAD-YAP inh 32* and FBW7 act 0.
For C/C(CC(=O)Nc1ccccc1C)=N\NC(=O)C(=O)Nc1ccccc1C the results were MITF primary -10, GPR151 ag 1, TEAD-YAP inh -20 and FBW7 act 2.0*.
For O=C(NCc1ccccn1)C(=O)NCC1CCCO1 (centres undefined) the results were MITF primary 5, GPR151 ag 1, TEAD-YAP inh -3 and FBW7 act 0.
For CCCc1[nH]nc2c1C(c1ccccc1OCC)C(C#N)=C(N)O2 (centres undefined) the results were MITF primary 7, GPR151 ag -1, TEAD-YAP inh 3 and FBW7 act 1.
`Cn1c(CN2CCOCC2)nnc1SCC(N)=O` gave MITF primary 4, GPR151 ag 1, TEAD-YAP inh 2 and FBW7 act 0.
`CC(=O)Nc1ccc(N=Nc2ccc(O)cc2)cc1` gave MITF primary 7, GPR151 ag -2, TEAD-YAP inh 56* and FBW7 act 0.
`CN(C)C(CNC(=O)c1ccc(Cl)c(Cl)c1)c1ccsc1` (centres undefined) gave MITF primary 6, GPR151 ag 2, TEAD-YAP inh 1 and FBW7 act 0.
For Cc1ccc(-c2ccc(C(=O)N3CCN(C)CC3)c(N3CCOCC3)n2)cc1 the results were MITF primary 2, GPR151 ag 0, TEAD-YAP inh 1 and FBW7 act 0.
`O=C(Nc1ccc(Oc2ccccc2)cc1)c1ccc(F)c(S(=O)(=O)N2CCCCC2)c1` gave MITF primary 5, GPR151 ag 0, TEAD-YAP inh 37* and FBW7 act 0.
For COC(=O)CN1C(=O)C(O)=C(C(C)=O)C1c1ccc(C(=O)OC)cc1 (centres undefined) the results were MITF primary -12, GPR151 ag -1, TEAD-YAP inh -1 and FBW7 act 0.
For COc1ccccc1CNC(=O)CC(NS(=O)(=O)c1ccc(Cl)cc1)c1ccco1 (centres undefined) the results were MITF primary 4, GPR151 ag -1, TEAD-YAP inh -6 and FBW7 act 0.
Screening Cc1cc2c(cc(C(=O)OC(C(=O)NC(C)(C)C)c3ccccn3)n2C)s1 (centres undefined) returned MITF primary 19, GPR151 ag -1, TEAD-YAP inh 2 and FBW7 act 1.
Screening CC(/C=N\NC(=O)c1ccccn1)=C\c1ccccc1 returned MITF primary 10, GPR151 ag -4, TEAD-YAP inh 34* and FBW7 act 0.
Nc1ccc(S(=O)(=O)NNC(=O)C(=O)NNc2ccccn2)cc1 was read as MITF primary 44, GPR151 ag -1, TEAD-YAP inh -4 and FBW7 act 0.
N#Cc1c(NC(=O)c2ccccc2I)sc2c1CCCC2 was read as MITF primary 9, GPR151 ag 1, TEAD-YAP inh 49* and FBW7 act 0.
`FC(F)(F)c1ncn(-c2ccc(Nc3nccc(-c4cncc(N5CCOCC5)c4)n3)cc2)n1` gave MITF primary -8, GPR151 ag 0, TEAD-YAP inh -9 and FBW7 act 0.
For COc1cc(CN2CCN(Cc3cccc(Cl)c3)CC2)cc2c1OCO2 the results were MITF primary 49, GPR151 ag -1, TEAD-YAP inh -7 and FBW7 act 0.
For Cc1cc(O)c(NC(=O)c2cc([N+](=O)[O-])ccc2Cl)cc1C the results were MITF primary 6, GPR151 ag -1, TEAD-YAP inh 43* and FBW7 act 1.
For Cc1cccc2nc(NC(=O)c3ccc(Oc4ccccc4)cc3)sc12 the results were MITF primary -14, GPR151 ag 1, TEAD-YAP inh 52* and FBW7 act 0.
Screening Cc1cc(Nc2c(C)cccc2C)n2ncnc2n1 returned MITF primary 0, GPR151 ag -1, TEAD-YAP inh -5 and FBW7 act 0.
For CC(C)n1cnc2c(NCc3nc4ccccc4[nH]3)nc(N3CCN(Cc4ccc5c(c4)OCO5)CC3)nc21 the results were MITF primary 9, GPR151 ag 0, TEAD-YAP inh 68* and FBW7 act 0.
For COc1cc(COc2ccc3c(C)cc(=O)oc3c2)cc(OC)c1OC the results were MITF primary -8, GPR151 ag 2, TEAD-YAP inh 56* and FBW7 act 0.
COc1ccc(C(=O)N2CCN(Cc3ccc(Br)cc3)CC2)cc1 was read as MITF primary 44, GPR151 ag 1, TEAD-YAP inh 31 and FBW7 act 0.
`COc1cc(Nc2nc(NCc3nc4ccccc4[nH]3)c3ncn(-c4ccccc4)c3n2)cc(OC)c1OC` gave MITF primary 1, GPR151 ag 0, TEAD-YAP inh 62* and FBW7 act 0.
Screening O=[N+]([O-])c1ccc(NC(c2ccccn2)c2ccc3cccnc3c2O)cc1 (centres undefined) returned MITF primary 18, GPR151 ag 1, TEAD-YAP inh 87* and FBW7 act -1.
Screening CCN(CC)CC(=O)NC(C)c1ccccc1 (centres undefined) returned MITF primary -12, GPR151 ag 1, TEAD-YAP inh 3 and FBW7 act 0.
For Cc1nc(Nc2ccc3c(c2)OCO3)c2c3c(sc2n1)CCCC3 the results were MITF primary 8, GPR151 ag 2, TEAD-YAP inh 17 and FBW7 act 0.
For CNC(=O)c1ccccc1Nc1cc(NC(=O)Cc2ccccc2F)ncc1C(F)(F)F the results were MITF primary 9, GPR151 ag 0, TEAD-YAP inh 81* and FBW7 act 0.
OCCCNc1ncnc2sc(-c3ccccc3)cc12 was read as MITF primary -1, GPR151 ag 1, TEAD-YAP inh 0 and FBW7 act 0.
Screening C(=N\n1cnnc1)/c1cccc(OCc2cccc3ccccc23)c1 returned MITF primary 17, GPR151 ag -1, TEAD-YAP inh 50* and FBW7 act 0.
`CC(=O)c1cccc(-c2nc(NCc3ccccc3)c3ncn(-c4ccccc4)c3n2)c1` gave MITF primary 7, GPR151 ag 0, TEAD-YAP inh 6 and FBW7 act 0.
For CCN1C/C(=C\c2cccn2C)C(=O)/C(=C/c2cccn2C)C1 the results were MITF primary 11, GPR151 ag 1, TEAD-YAP inh 1 and FBW7 act 0.
COc1ccc(CCNc2nc(-c3ccc(C(N)=O)cc3)nc3c2ncn3C2CCCCC2)cc1 was read as MITF primary -1, GPR151 ag -1, TEAD-YAP inh 9 and FBW7 act 0.
`CCC(CO)Nc1ccc2ncc(-c3cccc(NS(C)(=O)=O)c3)n2n1` (centres undefined) gave MITF primary -9, GPR151 ag 1, TEAD-YAP inh 37* and FBW7 act 0.

Screening results: PubChem BioAssay, The Scripps Research Institute Molecular Screening Center
